From PubChem BioAssay AID1159580 (chemical genetic matrix, 2015)
Screen size: about 5,500 compounds; about 2,000 (36%) were called active. Inconclusive results (about 18%) are left out. No stated cut-off is given here; in the data, active means normalized growth mostly below about 0.91 (no sharp cut-off); inconclusive means no clear call, values can overlap the other calls; inactive means mostly above about 0.92. This is one part of the list.

Assay: chemical genetic growth profiling, strain panel (AID 1159580);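 further: tested at 20 µM; growth read once vehicle control cultures reached saturation at 30 °C; 1 = growth at the plate median or of vehicle wells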
Conditions: S. cerevisiae deletion strains, growth OD

Measured: normalized growth

COc1cc2ccc(=O)oc2c(OC)c1OC
inactive: locus YAL021C, strain ccr4, stronger effect = lower value 1 | locus YAL026C, strain drs2, stronger effect = lower value 0.983 | locus YAL030W, strain snc1, stronger effect = lower value 0.98 | locus YBL061C, strain skt5, stronger effect = lower value 0.997 | locus YBR009C, strain hhf1, stronger effect = lower value 0.998 | locus YBR021W, strain FUR4, stronger effect = lower value 0.97 | locus YBR023C, strain chs3, stronger effect = lower value 0.995 | locus YBR171W, strain sec66, stronger effect = lower value 0.974 | locus YBR229C, strain ROT2, stronger effect = lower value 1.02 | locus YBR231C, strain swc5, stronger effect = lower value 1.02 | locus YBR279W, strain paf1, stronger effect = lower value 0.991 | locus YCL011C, strain gbp2, stronger effect = lower value 0.977 | locus YCL016C, strain dcc1, stronger effect = lower value 0.971 | locus YCL029C, strain bik1, stronger effect = lower value 1.03 | locus YCL069W, strain vba3, stronger effect = lower value 0.975 | locus YCR088W, strain abp1, stronger effect = lower value 0.98 | locus YDL005C, strain med2, stronger effect = lower value 0.977 | locus YDL035C, strain GPR1, stronger effect = lower value 1.04 | locus YDL040C, strain nat1, stronger effect = lower value 0.978 | locus YDL074C, strain BRE1, stronger effect = lower value 1.03 | locus YDL101C, strain DUN1, stronger effect = lower value 1.02 | locus YDL134C, strain PPH21, stronger effect = lower value 1.02 | locus YDL185W, strain tfp1, stronger effect = lower value 1.03 | locus YDL192W, strain arf1, stronger effect = lower value 1.01 | locus YDR001C, strain nth1, stronger effect = lower value 1 | locus YDR069C, strain doa4, stronger effect = lower value 0.99 | locus YDR101C, strain arx1, stronger effect = lower value 1 | locus YDR137W, strain rgp1, stronger effect = lower value 0.997 | locus YDR159W, strain sac3, stronger effect = lower value 1.04 | locus YDR162C, strain NBP2, stronger effect = lower value 1.05 | locus YDR195W, strain ref2 0.984 | locus YDR297W, strain sur2, stronger effect = lower value 0.997 | locus YDR318W, strain mcm21, stronger effect = lower value 1.03 | locus YDR334W, strain swr1, stronger effect = lower value 0.98 | locus YDR335W, strain msn5, stronger effect = lower value 0.973 | locus YDR388W, stronger effect = lower value 1.02 | locus YDR392W, strain spt3, stronger effect = lower value 1 | locus YDR502C, strain sam2, stronger effect = lower value 1.02 | locus YEL003W, strain gim4, stronger effect = lower value 0.968 | locus YEL037C, strain rad23, stronger effect = lower value 0.987 | locus YEL061C, strain CIN8 (second series), stronger effect = lower value 0.996 | locus YER015W, strain faa2, stronger effect = lower value 0.995 | locus YER016W, strain bim1, stronger effect = lower value 0.959 | locus YER110C, stronger effect = lower value 1.01 | locus YER111C, strain swi4, stronger effect = lower value 0.979 | locus YER155C, strain BEM2 (second series), stronger effect = lower value 0.982 | locus YER155C, strain BEM2, stronger effect = lower value 1 | locus YER167W, strain BCK2, stronger effect = lower value 1.02 | locus YFR010W, strain ubp6, stronger effect = lower value 1.01 | locus YGL078C, strain dbp3, stronger effect = lower value 1.04 | locus YGL086W, strain mad1, stronger effect = lower value 1 | locus YGL167C, strain pmr1, stronger effect = lower value 0.983 | locus YGL173C, strain kem1, stronger effect = lower value 0.956 | locus YGL227W, strain vid30, stronger effect = lower value 0.976 | locus YGL240W, strain doc1, stronger effect = lower value 0.985 | locus YGL248W, strain PDE1, stronger effect = lower value 1.03 | locus YGL253W, strain hxk2, stronger effect = lower value 0.992 | locus YGR135W, strain pre9, stronger effect = lower value 1.04 | locus YGR229C, strain SMI1, stronger effect = lower value 1.01 | locus YGR252W, strain gcn5, stronger effect = lower value 1 | locus YHR013C, strain ard1, stronger effect = lower value 0.953 | locus YHR027C, strain rpn1, stronger effect = lower value 0.996 | locus YHR079C, strain IRE1 (second series), stronger effect = lower value 1.01 | locus YHR094C, strain hxt1, stronger effect = lower value 1.02 | locus YHR129C, strain ARP1, stronger effect = lower value 1.01 | locus YHR142W, strain chs7, stronger effect = lower value 0.951 | locus YHR200W, strain rpn10, stronger effect = lower value 1.02 | locus YIL066C, strain RNR3, stronger effect = lower value 1.03 | locus YIL073C, strain SPO22, stronger effect = lower value 1.07 | locus YIL125W, strain kgd1, stronger effect = lower value 1.01 | locus YIR030C, strain dcg1, stronger effect = lower value 1.02 | locus YJL092W, strain hpr5, stronger effect = lower value 0.967 | locus YJL095W, strain BCK1 (second series), stronger effect = lower value 0.978 | locus YJL095W, strain BCK1, stronger effect = lower value 1.02 | locus YJL115W, strain asf1, stronger effect = lower value 0.987 | locus YJL129C, strain trk1, stronger effect = lower value 0.961 | locus YJL134W, strain LCB3, stronger effect = lower value 1.01 | locus YJL154C, strain vps35, stronger effect = lower value 0.979 | locus YJL164C, strain tpk1, stronger effect = lower value 0.991 | locus YJL166W, strain qcr8, stronger effect = lower value 0.978 | locus YJL168C, strain set2, stronger effect = lower value 1.02 | locus YJL187C, strain SWE1 (second series), stronger effect = lower value 1.02 | locus YKL009W, strain mrt4, stronger effect = lower value 1.07 | locus YKL068W, stronger effect = lower value 0.996 | locus YKL085W, strain MDH1 (second series), stronger effect = lower value 1.01 | locus YKL085W, strain MDH1, stronger effect = lower value 1.01 | locus YKL160W, strain elf1, stronger effect = lower value 0.965 | locus YKL190W, strain CNB1, stronger effect = lower value 1.01 | locus YKR001C, strain vps1, stronger effect = lower value 0.992 | locus YKR026C, strain gcn3, stronger effect = lower value 1 | locus YKR091W, strain srl3, stronger effect = lower value 0.964 | locus YLL001W, strain dnm1, stronger effect = lower value 0.987 | locus YLL026W, stronger effect = lower value 0.992 | locus YLL041C, strain sdh2, stronger effect = lower value 0.979 | locus YLR027C, strain aat2, stronger effect = lower value 0.987 | locus YLR039C, strain RIC1, stronger effect = lower value 1.07 | locus YLR058C, strain SHM2, stronger effect = lower value 1.04 | locus YLR102C, strain apc9, stronger effect = lower value 1.02 | locus YLR221C, strain rsa3, stronger effect = lower value 1.02 | locus YLR258W, strain gsy2, stronger effect = lower value 0.992 | locus YLR262C, strain YPT6 (second series), stronger effect = lower value 1 | locus YLR268W, strain sec22, stronger effect = lower value 1.03 | locus YLR320W, strain mms22, stronger effect = lower value 1.02 | locus YLR342W, strain FKS1, stronger effect = lower value 0.979 | locus YLR357W, strain rsc2, stronger effect = lower value 0.964 | locus YLR370C, strain arc18, stronger effect = lower value 0.979 | locus YLR371W, strain rom2, stronger effect = lower value 1.01 | locus YLR384C, strain iki3, stronger effect = lower value 0.991 | locus YLR418C, strain cdc73, stronger effect = lower value 1.03 | locus YML016C, strain PPZ1, stronger effect = lower value 1.03 | locus YML032C, strain rad52, stronger effect = lower value 0.996 | locus YML120C, strain ndi1, stronger effect = lower value 0.979 | locus YML124C, strain tub3, stronger effect = lower value 1.02 | locus YMR058W, strain fet3, stronger effect = lower value 0.974 | locus YMR078C, strain ctf18, stronger effect = lower value 1.02 | locus YMR125W, strain sto1, stronger effect = lower value 0.976 | locus YMR129W, stronger effect = lower value 0.991 | locus YMR205C, strain PFK2, stronger effect = lower value 0.995 | locus YMR223W, strain ubp8, stronger effect = lower value 0.999 | locus YMR231W, strain pep5, stronger effect = lower value 0.98 | locus YMR307W, strain GAS1, stronger effect = lower value 1.07 | locus YNL067W, strain RPL9B, stronger effect = lower value 1.02 | locus YNL071W, strain lat1, stronger effect = lower value 0.999 | locus YNL153C, strain GIM3, stronger effect = lower value 1.02 | locus YNL209W, strain ssb2, stronger effect = lower value 0.976 | locus YNL233W, strain BNI4, stronger effect = lower value 1.01 | locus YNL248C, strain rpa49, stronger effect = lower value 0.962 | locus YNL250W, strain rad50, stronger effect = lower value 1.03 | locus YNL271C, strain bni1, stronger effect = lower value 1.02 | locus YNL298W, strain CLA4, stronger effect = lower value 0.999 | locus YNL307C, strain MCK1, stronger effect = lower value 1.03 | locus YNL322C, strain KRE1 (second series), stronger effect = lower value 0.971 | locus YNL322C, strain KRE1, stronger effect = lower value 1.02 | locus YNR049C, strain mso1, stronger effect = lower value 0.954 | locus YNR052C, strain pop2, stronger effect = lower value 1.02 | locus YOL006C, strain TOP1, stronger effect = lower value 1.06 | locus YOL012C, strain htz1 1.05 | locus YOL147C, strain pex11, stronger effect = lower value 1.01 | locus YOR001W, strain rrp6, stronger effect = lower value 1.02 | locus YOR061W, strain CKA2, stronger effect = lower value 1.04 | locus YOR069W, strain VPS5, stronger effect = lower value 1.01 | locus YOR070C, strain gyp1, stronger effect = lower value 0.994 | locus YOR080W, strain dia2, stronger effect = lower value 0.968 | locus YOR083W, strain WHI5, stronger effect = lower value 0.952 | locus YOR106W, strain vam3, stronger effect = lower value 0.969 | locus YOR136W, strain idh2, stronger effect = lower value 1.03 | locus YOR144C, strain elg1, stronger effect = lower value 1.02 | locus YOR184W, strain ser1, stronger effect = lower value 1.04 | locus YOR265W, strain rbl2, stronger effect = lower value 0.994 | locus YOR270C, strain vph1, stronger effect = lower value 0.957 | locus YOR290C, strain snf2, stronger effect = lower value 0.964 | locus YOR316C, strain cot1, stronger effect = lower value 1.02 | locus YPL051W, strain arl3, stronger effect = lower value 0.982 | locus YPL078C, strain atp4, stronger effect = lower value 0.966 | locus YPL106C, strain sse1, stronger effect = lower value 0.977 | locus YPL240C, strain hsp82, stronger effect = lower value 0.986 | locus YPR119W, strain clb2, stronger effect = lower value 1.01 | locus YPR141C, strain kar3, stronger effect = lower value 1.02 | locus YPR163C, strain tif3, stronger effect = lower value 1.03 | locus YPR167C, strain met16, stronger effect = lower value 1.04 | strain wtn01, stronger effect = lower value 1.02
